This note sets out measurements from the supplement of paper PMC11417369.

The full ranking holds about 25,000 sequences; the median of “ln(normalized median fluorescence intensity)” is about 6.7, and the highest 2% start at about 10. The sample as a whole holds a higher share of the highest values than the screen did.

For this test, the system named is PfHDP1 homeodomain (GST-tagged). The test can be described thus: gcPBM binding intensity (ln(normalized median fluorescence intensity)); higher = stronger DNA binding. The method in brief: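 For binding intensity, the highest Masliner-normalised natural-log median intensity across replicate spots of either probe orientation was taken. Protein bound to the array was stained with Alexa488 anti-GST antibody and scanned at 488 nm. The protein, GST-tagged P. falciparum DNA-binding domains from E. coli at about 25 μg on average, had been applied for 1 h to an Agilent 4 × 180k array of primer-extended double-stranded 36-bp intergenic genomic probes and negative controls.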
For the sequence “AATTGTTAATGGTACGAACACACATATAAAGATGCA [CACACA_site2043]”, the “gcPBM binding intensity (ln)” value stood at 6.76.

Turning to “ATTTTCTTTTCCATAGTGCAATATAATTATCCATCA [GTGCAC_site9547]”, the “gcPBM binding intensity (ln)” value was found to be 10.9.

For the sequence “AATTATATAAGCCACGCATGTGTGCATAAAAATACA [TGCATGCA_site114]”, the “gcPBM binding intensity (ln)” value stood at 10.9.

“ATATCTTATAATACGGTGCACTTGACATGAACAACT [GTGCAC_site9987]”: the “gcPBM binding intensity (ln)” value amounted to 10.3.

As to “CAAAAGGATATGCACACACACACACGGATATTTATA [CACACA_site7099]”, the “gcPBM binding intensity (ln)” value came out at 10.1.

Take “TTTTTTTTGTTCATTGTGCACATTGCTTGCATGGAA [GTGCAC_site9693]”: the “gcPBM binding intensity (ln)” value was determined as 10.8.

Regarding “ATGATATATTTAATAGTGCACTAATTAAAATTATTA [GTGCAC_site9418]”, the “gcPBM binding intensity (ln)” value turned out to be 10.8.

Consider “AAAAAAGAATTGTGCACACACAAAAAATGTTCATAA [CACACA_site1103]”, for which the “gcPBM binding intensity (ln)” value was 10.3.

For the sequence “ACATAATTATTATGCACACATATTTTTATGTATTTA [CACACA_site698]”, the “gcPBM binding intensity (ln)” value came out at 10.2.

“ATATATTTATATATTGCACACAAAAAAAAAAAAAAA [CACACA_site8468]”: the “gcPBM binding intensity (ln)” value was determined as 10.5.

“TTTTCTGTATATTGTGTGCACACAATTAACAAAAAA [GTGCAC_site9817]”: the “gcPBM binding intensity (ln)” value came out at 10.6.

As to “TTCTTACACGTTTGCACACTAAAATATATATATATA [CACACA_site434]”, the “gcPBM binding intensity (ln)” value is 10.7.

In the case of “CATACCCATAAACACACACACATATATACCTATATA [CACACA_site4745]”, the “gcPBM binding intensity (ln)” value came to 6.87.

On to “TTATGTTCTTAATGCACACTTATAAGTATCTTATAA [CACACA_site1394]”, for which the “gcPBM binding intensity (ln)” value was found to be 9.72.

With “TTTTTTTTTTTTTATTGTACTTATTTTTTTATGTTT [XGTACX_site7725]”, the “gcPBM binding intensity (ln)” value came to 5.96.

Consider TATAAATGTATACAAGTGCATATTATTCACACATAA, for which the “gcPBM binding intensity (ln)” value was determined as 8.59.

Consider “GGTATAATAATATATAGTACACACAAAAATGGAAGT [XGTACX_site7058]”, for which the “gcPBM binding intensity (ln)” value worked out at 7.5.

With ATATATCATATTATAGTGCATTTATAATAATATTAT, the “gcPBM binding intensity (ln)” value came out at 8.51.

Turning to “TATTATTGTCTTTCAAAAAAAAAAAAAAAAAAAAAA [CACACA_negctrl_site1242]”, the “gcPBM binding intensity (ln)” value was found to be 6.11.

On to “TTCTGCAGCAATGTTTTTTTTAAATATTTATATGGT [CACACA_negctrl_site1815]”, for which the “gcPBM binding intensity (ln)” value came out at 6.51.

For the sequence “AGCACATAAATAATTAAACACACATTGTTCTAGACA [CACACA_site8746]”, the “gcPBM binding intensity (ln)” value is 6.3.

Consider “TTATAAAATGGGCAAACACACACAAAAAAAAGATAT [CACACA_site8476]”, for which the “gcPBM binding intensity (ln)” value amounted to 7.42.

For the sequence “ATTATGCACCAACACACACACACACTCCTAAAAAAT [CACACA_site8822]”, the “gcPBM binding intensity (ln)” value is 11.7.

Take “TGTATATGGTTTGTGCAAAAATTTATTAATGTGTAA [TGCATGCA_negctrl_site374]”: the “gcPBM binding intensity (ln)” value amounted to 10.1.

Consider “TAGATCATAACAATTGCACACATTTGCATTTATATT [CACACA_site1562]”, for which the “gcPBM binding intensity (ln)” value was found to be 10.1.

Take “CATTAACAAATAAATGCACACATATATATAAATAAT [CACACA_site7892]”: the “gcPBM binding intensity (ln)” value amounted to 9.2.

Regarding CATATATAAATATGTATGCACTTTAACAAAATGTAT, the “gcPBM binding intensity (ln)” value came to 7.25.

For “AAAATGAAGAAGTGCACACATATATATATTTATATA [CACACA_site507]”, the “gcPBM binding intensity (ln)” value was determined as 9.11.

On to TAATTATTCTATTAAGTGCATATATTTTTAAAAAGA, for which the “gcPBM binding intensity (ln)” value was determined as 9.39.

For the sequence “AAAAAATAAAAAGATACACACATATGTATAATATAC [CACACA_site1496]”, the “gcPBM binding intensity (ln)” value was 6.83.

As to “AAATTAATACATTATTGTACTTTTCATGTGCAGAAA [XGTACX_site8284]”, the “gcPBM binding intensity (ln)” value worked out at 8.11.

As to “CATTTATATAAAGAATGTACACACAGAAATGCACAC [XGTACX_site4718]”, the “gcPBM binding intensity (ln)” value stood at 9.03.

Turning to “ACATATGAAAAATATGCATGCAAATATTATTTAACA [TGCATGCA_site802]”, the “gcPBM binding intensity (ln)” value was 7.03.

On to “ATTATATATAAACACACACACATGCATGCACATATA [CACACA_site4237]”, for which the “gcPBM binding intensity (ln)” value turned out to be 10.5.

In the case of “ATAATATTTTCTTCTTATTGAATGCTTTAAATTTAC [CACACA_negctrl_site1273]”, the “gcPBM binding intensity (ln)” value is 6.46.

Turning to “TTATAATCCATAATTGCACACAATATATTCATATTT [CACACA_site3916]”, the “gcPBM binding intensity (ln)” value is 10.1.

On to “TGTGTTTATACGTTTTGTACATATTTTTATTTTGTA [XGTACX_site6425]”, for which the “gcPBM binding intensity (ln)” value was found to be 6.74.

In the case of “TTATGTCATAAATGCACACATATATATATACATATA [CACACA_site1588]”, the “gcPBM binding intensity (ln)” value was 10.5.

For the sequence “TTATAATATTAATGTGCACACAATTAAAATATTATA [CACACA_site2046]”, the “gcPBM binding intensity (ln)” value came out at 10.7.

With “ATATGTATTTATATATGTTTGATTTTTTTTTTTTTT [TGCATGCA_negctrl_site506]”, the “gcPBM binding intensity (ln)” value is 6.23.

As for “TTTAGTTCATACTATGCACACTACGTATATTTTTAA [CACACA_site5484]”, the “gcPBM binding intensity (ln)” value turned out to be 8.95.

Turning to “AAAAATAATGCACATATATATAATATGTATATGTAT [CACACA_negctrl_site443]”, the “gcPBM binding intensity (ln)” value was 11.1.

In the case of “GAGTGAAATATGCAAACACACACGAGAAAAATGTAT [CACACA_site3196]”, the “gcPBM binding intensity (ln)” value was 7.15.

On to “TATATATATATGTGCACACCAATTGTATGTAATATA [CACACA_site3889]”, for which the “gcPBM binding intensity (ln)” value was 10.6.

Take “ATGTCAAACATTTGCACACAAAAAAATAAAAATTAA [CACACA_site692]”: the “gcPBM binding intensity (ln)” value was found to be 10.6.

In the case of “CGCGAACATACATACACACACATATATATATCTGTA [CACACA_site4277]”, the “gcPBM binding intensity (ln)” value came to 6.98.

TATATGTATGTTTGTGTGCACACATAAATATTATAT: the “gcPBM binding intensity (ln)” value is 10.5.

On to “TAATTTTTCCTTTTTGCACACATTAACGTCGACGAA [CACACA_site4025]”, for which the “gcPBM binding intensity (ln)” value was 10.8.

With “TTCTATTTTATATGTGCACACATATACACCCACAAA [CACACA_site1130]”, the “gcPBM binding intensity (ln)” value worked out at 10.9.

“GTGCAAAATATTTTTACACACAAATTTTTACAACAG [CACACA_site3357]”: the “gcPBM binding intensity (ln)” value amounted to 8.07.

Take “GATAAATGTATATATGCATGCACATATATTTATACA [TGCATGCA_site748]”: the “gcPBM binding intensity (ln)” value stood at 8.96.

As to “TAATAAATCCTATATAGTACATATATGCAAGTATGT [XGTACX_site3955]”, the “gcPBM binding intensity (ln)” value was 6.97.

Turning to “TGTATATAATCGAGTGCACACACAAAAAAAAAGTGA [CACACA_site8417]”, the “gcPBM binding intensity (ln)” value amounted to 10.1.

Turning to “TTTTTTATTTTGTGCACACACATAAAAATATAAATA [CACACA_site6497]”, the “gcPBM binding intensity (ln)” value worked out at 11.4.

Turning to “TATATTAAAAAAAAATGTACACATATATATATATAT [XGTACX_site4524]”, the “gcPBM binding intensity (ln)” value amounted to 9.21.

For “TTTAAAACCCTAAAAAAAAAAAAAAAAAAAAAAAAA [CACACA_negctrl_site1212]”, the “gcPBM binding intensity (ln)” value turned out to be 6.26.

As to “TATATATTATATATATGTACATATTGTTGTGTATAT [XGTACX_site767]”, the “gcPBM binding intensity (ln)” value was 7.15.

For “TGTAGTTTGTCCCATGCATGTTCCATTAAAATATAT [TGCATGCA_site854]”, the “gcPBM binding intensity (ln)” value was 7.57.
